Screens deposited in PubChem by SRMLSC.
Autofluor 339 – intrinsic fluorescence of library compounds, ex339/em460 – biochemical, MLSMR library, data from DPM-DC assay, artefact control, profiling panel. 5.5% of 65,000 active. compound autofluorescence, ex339/em460 nm, NADH buffer; active compounds read high; 1 = no-compound wells, NADH background. fluorescence fold increase at 10 µM;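 active = at 10 µM, mean starting fluorescence two-fold or more over control wells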;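 note: signal is the first read of a kinetic run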
Spn MK inh – inhibitors of Streptococcus pneumoniae mevalonate kinase. purified MK, PK/LDH-coupled NADH absorbance 340 nm. inhibition, % at 10 µM. 0.48% of 65,000 active;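 active = ranked among the strongest by inhibition in the single 10 µM screen, a fixed top-ranked set picked for dose follow-up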
DPM-DC inhibit – blocks S. pneumoniae diphosphomevalonate decarboxylase; AID 556; 0.49% of 65,000 active; purified DPM-DC, PK/LDH coupled NADH fluorescence; calls only at 10 µM;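 active = the 320 compounds with the highest percent inhibition in the single-dose primary screen, excluding strongly autofluorescent ones, cut at about 32% in these data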;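 note: kinetic rate of NADH fluorescence loss reporting ADP formed by the decarboxylase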
NADH enzymes – blocks coupling enzymes of NAD/NADH assays; coupled PK/LDH NADH assays, four targets; IC50, µM (series often up to 10 µM), inactives show top-dose inhibition; 0.02% of 65,000 active;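 active = single-dose screening hits from any of four coupled enzyme assays that gave an IC50 when retested across doses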;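 note: the DPM-DC format reads NADH fluorescence rather than 340 nm absorbance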
PMK inhibit – inhibitors of Streptococcus pneumoniae phosphomevalonate kinase; purified PMK, PK/LDH-coupled NADH absorbance 340 nm; inhibition, % at 10 µM; 0.49% of 65,000 active;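 active = top-ranked compounds by inhibition in the single 10 µM screen, taking a fixed number of the strongest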;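 note: 0% = full reaction with DMSO carrier and 100% = background rate without enzyme reaction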
A340 absorber – compounds absorbing at 340 nm; fold change at 10 µM; compound absorbance at 340 nm, fold over control; 65,000 tested, under 10 active;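 active = at 10 µM dose, initial 340 nm absorbance at least 2 fold that of control wells; inactive = change under 2 fold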;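 note: initial absorbance extrapolated from kinetic A340 decline of NADH oxidation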
Active calls of the source: *; i = inactive; . = no result shown; + = active, no number. Sampled rows, rich in hits. Any-hit rate of the full collection: about 6.5%.

SMILES	Autofluor 339	Spn MK inh	DPM-DC inhibit	NADH enzymes	PMK inhibit	A340 absorber
COC(=O)CSc1nnc(CNC(=O)Cc2ccccc2)n1C	1.03	8.0	i	7.0%	13.0	0.98
CC(C)C(=O)Nc1ccc(-c2nc3cccnc3o2)cc1	2.45*	7.0	.	4.0%	12.0	1.15
CS(=O)(=O)N(CCC(=O)O)Cc1ccccc1	1.05	0.0	i	5.0%	15.0	0.99
CCOCCCn1c(=NC(=O)c2cccnc2)c(C(=O)OCC)cc2c(=O)n3ccccc3nc21	3.63*	8.0	.	9.0%	10.0	1.08
COc1ccc(-c2csc(N(CC3CCCO3)C(=O)c3ccco3)n2)cc1 (stereo not drawn)	2.67*	12.0	i	5.0%	3.0	1.05
CCOC(=O)Cn1c(=O)oc2cc(S(=O)(=O)N3CCc4ccccc43)ccc21	1.06	0.0	i	3.0%	7.0	1.05
CC1=C(C(=O)OCC2CCCO2)C(c2ccccc2)NC(=O)N1 (stereo not drawn)	0.9	5.0	i	8.0%	6.0	1.01
O=C(Nc1cccc(Cl)c1)Nc1ccc2c(c1)OCO2	1.12	1.0	i	3.0%	8.0	1.06
CCOc1ccc2nc(NCCNC(=O)C(C)C)c(C)cc2c1	4.72*	9.0	.	10.0%	11.0	1.04
Cc1c(NC(=O)c2ccc3c(c2)OCO3)cccc1-c1nc2ccccc2o1	1.12	4.0	i	5.0%	11.0	0.99
COc1ccc(-c2nc(C#N)c(N3CCN(c4cccc(Cl)c4)CC3)o2)cc1OC	2.07*	16.0	i	11.0%	18.0	1
O=c1c2ccccc2nnn1CSc1nnc(-c2cccs2)n1Cc1ccccc1	1.04	76.0*	i	31.0%	10.0	1.01
CCOC(=O)c1sc(=NC(=O)c2ccc(S(=O)(=O)N3CCOCC3)cc2)n(C)c1C	1.65	8.0	i	9.0%	14.0	1.06
O=C(NCc1ccccc1)NC1(C(=O)N2CCN(c3ccccc3)CC2)CCCCC1	1.02	5.0	i	7.0%	17.0	0.97
COC(=O)[C@@H](NC(=O)NCc1ccccc1Cl)C(C)C	0.98	6.0	i	3.0%	6.0	0.97
CCOC(=O)c1snc(C(=O)NC2CCCCC2)c1N	2.02*	8.0	i	3.0%	0.0	1.03
O=C(c1nc2nc(-c3ccc(Cl)cc3)cc(C(F)(F)F)n2n1)N1CCOCC1	3.18*	15.0	.	10.0%	5.0	1.14
COc1cc2c(cc1OC)CN(Cc1cc(=O)n3cc(C)ccc3n1)CC2	2.29*	5.0	i	10.0%	6.0	1.1
CCc1nc(SCc2cccnc2)[nH]c(=O)c1C	1.1	7.0	i	2.0%	0.0	1.01
CCOC(=O)CSc1n[nH]c(-c2ccco2)n1	1.07	6.0	i	6.0%	13.0	1.04
COc1ccc(-c2cc(C(F)(F)F)n3nc(C(=O)O)nc3n2)cc1	2.85*	9.0	i	11.0%	16.0	1.13
Cc1cc(C(=O)NCC2CCCO2)n(-c2ccccc2)n1 (stereo not drawn)	1.08	13.0	i	11.0%	20.0	1.05
C=CCNc1ncnc2c1[nH]c1ccc(C)cc12	3.99*	8.0	.	5.0%	2.0	1.02
Cc1ccc(CNc2nc3ccccc3n3nnnc23)cc1	2.44*	0.0	i	10.0%	9.0	1.05
O=C1CCCc2[nH]nc(-c3cccnc3)c21	1.08	6.0	i	6.0%	12.0	1.01
SMILES	Autofluor 339	Spn MK inh	DPM-DC inhibit	NADH enzymes	PMK inhibit	A340 absorber
Cc1ccc(-c2csc3nnc(SCC(=O)N4CCN(Cc5ccccc5)CC4)n23)cc1	1.04	8.0	i	8.0%	17.0	0.99
COc1cccc(Nc2cc(C)nc3nc(C)nn23)c1	0.98	6.0	i	3.0%	4.0	1.05
COC(=O)c1c(NC(=O)c2ccc(Br)s2)sc2c1CCC2	1.72	7.0	i	4.0%	1.0	1.14
COc1ccc(-c2csc(/C(C#N)=C(\O)CSc3nccn3C)n2)cc1OC	0.96	1.0	i	5.0%	12.0	1.08
CCOC(=O)c1c(C)nc2ncccn12	2.11*	8.0	.	6.0%	4.0	1.03
COC(=O)CCn1nnc(-c2cccs2)n1	1.05	3.0	i	1.0%	0.0	0.97
COc1ccc(S(=O)(=O)NCCCN2CCOCC2)c2ccccc12	1.07	9.0	i	3.0%	6.0	0.99
COC(=O)c1[nH]c2ccccc2c1NC(=O)CN1CCN(Cc2ccc3c(c2)OCO3)CC1	1.61	13.0	i	9.0%	6.0	1.01
N#Cc1c(-c2cccnc2)c2c([nH]c1=S)CCCC2	1.16	80.0*	+	42.0%	0.0	1.06
Fc1ccc(-c2cc3nc(-c4ccccc4)cc(N4CCN(CCN5CCOCC5)CC4)n3n2)cc1	3.74*	1.0	.	10.0%	19.0	1.02
COc1ccc(OC)c(-c2nc3c(C)n[nH]c(=O)c3[nH]2)c1	1.44	14.0	i	3.0%	7.0	1.02
Cc1ccc(CNc2oc(-c3cccs3)nc2C#N)cc1	3.65*	5.0	.	5.0%	5.0	1.05
CCc1ccc2[nH]c(=O)c(CN(CCCN3CCOCC3)C(=O)Nc3ccccc3)cc2c1	1.35	5.0	i	5.0%	11.0	1.02
O=c1cc(-c2ccco2)nc(-c2cccs2)o1	1.1	2.0	i	3.0%	6.0	1.08
COC(=O)c1ccc(-n2nnnc2SCc2ccccc2OC)cc1	1.11	7.0	i	8.0%	18.0	1
CCCC(=O)N1CCN(c2nc(CC(C)C)c3c(c2C#N)CCC3)CC1	2.2*	9.0	.	5.0%	1.0	1.04
Cc1cc(C)c2cc(C#N)c(NCCCNC(=O)CCC(=O)O)nc2c1	3.66*	2.0	.	6.0%	10.0	1.03
N#CC(C(=O)NC1CC1)c1nc2ccccc2nc1N1CCCC1 (stereo not drawn)	1.84	0.0	i	9.0%	16.0	1.04
COc1cc(OC)c(C2C(C(=O)N3CCOCC3)=C(C)NC3=C2C(=O)CC(C)(C)C3)cc1OC (stereo not drawn)	1.16	6.0	i	4.0%	0.0	1.11
CCn1c(Cn2nnc(-c3ccccc3)n2)nnc1SCc1ccc(Cl)c(Cl)c1	1.07	13.0	i	9.0%	10.0	1
CCOC(=O)C1=C(N)OC2=C(C(=O)CCC2)C1c1cccnc1 (stereo not drawn)	1.12	12.0	i	4.0%	0.0	1.03
CCSc1nc2n(n1)C(c1cccc(F)c1)C1=C(CCCC1=O)N2 (stereo not drawn)	2.58*	1.0	i	8.0%	0.0	1.07
CCN1CCN(c2cc(C)c3cc(NC(=O)c4cnccn4)ccc3n2)CC1	1.04	2.0	i	2.0%	4.0	1.16
CS(=O)(=O)NCCC1=CCCCC1	1.07	10.0	i	6.0%	7.0	1.06
CCn1cc(C(=O)NCc2ccccn2)c(=O)c2cc(F)c(N3CCN(C)CC3)cc21	1.95	3.0	i	5.0%	1.0	1.06
Nc1c2c(nc3ccccc13)N(c1ccccc1)CC2	2.27*	42.0*	.	21.0%	0.0	1.08
Cc1cc(=O)oc2c(CN(C)Cc3ccccc3)c(O)ccc12	3.62*	10.0	.	6.0%	2.0	1.22
CCOC(=O)c1cn(CC)c2cc(N3CCOCC3)c(F)cc2c1=O	2.27*	9.0	.	4.0%	16.0	1.03
